# Results as given in PubChem BioAssay (Tox21).
# Inconclusive results are not listed. Where a call stands in place of a potency, no number is given. Active and inactive are the calls of the source. The call rests on the fitted dose curve; in most records, active means well fitted cell-killing curve with a large enough effect in the repeat runs; inconclusive means weak or mixed curves, or effect the other way; inactive means flat fitted curve, though single readings scatter.
# Test: qHTS assay to identify small molecule that activate the aryl hydrocarbon receptor (AhR) signaling pathway - cell viability counter screen (AID 743086); further: nearly all actives have a fitted effect of over 45% in size
# Conditions: HepG2-AhR-luc viability, CellTiter-Fluor, 24 h; series mostly up to 70.3 µM
# From the text: U.S. Tox21 Program National Center for Advancing Translational Sciences [NCATS] NIH Chemical Genomics Center [NCGC] U.S. Environmental Protection Agency [EPA] National Institutes of Environmental Health Sciences [NIEHS] National Toxicology Program [NTP] U.S. Food and Drug Administration [FDA] Tox21 Assay overview: The Aryl hydrocarbon Receptor (AhR), a member of the family of basic helix-loop-helix transcription factors, is crucial to adaptive responses to environmental changes. AhR mediates cellular responses to environmental pollutants such as aromatic hydrocarbons through induction of phase I and II enzymes but also interacts with other nuclear receptor signaling pathways A cell based HepG2-AhR-luc assay (HG2L7.5c1 cell line, developed by Dr. Michael S. Denison, University of California at Davis) was used to assess the activation of AhR. HepG2 (human hepatocellular carcinoma) cells were stably transfected with an Ah receptor-responsive firefly luciferase reporter gene plasmid containing 20 dioxin responsive elements and luciferase reporter gene. Increased luciferase activity can be used to identify the compounds that induce AhR activation. The cytotoxicity of the compounds screened against the HepG2-AhR-luc cell line was tested in parallel by measuring the cell viability using CellTiter-Fluor assay in the same wells.
# Tox21 Assay Protocol Summary: 4000 cells in 5 uL/well were dispensed into white wall/solid bottom 1536-well plates using a Multidrop Combi (Thermo Fisher Scientific Inc., Waltham, MA) dispenser. After the assay plates were incubated at 37C for 5 h, 23 nL of compound or DMSO vehicle was transferred to the assay plates by a pintool station (Kalypsys, San Diego, CA). The plates were incubated at 37C for 24 hr. For cell viability measurement, 1 ul/well of CellTiter-Fluor reagent (Promega, Madison, WI) was added into the assay plates using a Flying Reagent Dispenser (FRD) (Aurora Discovery, CA),and then the assay plates were incubated at 37C for 30 min. The fluorescence intensity in the plates was measured using a ViewLux plate reader (PerkinElmer, Shelton, CT), followed by the addition of 4 uL of ONE-Glo Luciferase Assay reagent (Promega) using an FRD (Aurora Discovery). After the assay plates were incubated at room temperature for 30 min, luminescence intensity was measured using a ViewLux plate reader (Perkin Elmer).
# Potency means the concentration at half of the fitted maximal effect.
row,SMILES,Potency
1,N#Cc1ccc(C(=O)O)cc1,inactive
2,O=C(/N=N/C(=O)OCc1ccccc1)OCc1ccccc1,inactive
3,CCOC(=O)/C=C/c1ccccc1,inactive
4,O=C(O)C(=O)Cc1ccccc1,inactive
5,C[Si](C)(C)C,inactive
6,Cc1cccc(C)c1NC(=O)c1ccccc1C(=O)O,inactive
7,CCOCCOCCOCC,inactive
8,C=COCCOCCOCCOC=C,inactive
9,O=Cc1ccc(Cl)c(Cl)c1,inactive
10,CC(C)NCC(O)COc1ccc(COCCOC(C)C)cc1 (stereo not given),inactive
11,O=C1c2ccccc2C(=O)c2cc(S(=O)(=O)O)ccc21,inactive
12,C=CC(OCC)OCC,inactive
13,N[C@@H](CCC(=O)N[C@@H](CS)C(=O)NCC(=O)O)C(=O)O,inactive
14,O=C(OCc1ccccc1)C(=O)OCc1ccccc1,inactive
15,C=C1CC/C=C(\C)CC[C@@H]2[C@@H]1CC2(C)C,inactive
16,CC(=O)CCCCn1c(=O)c2c(ncn2C)n(C)c1=O,inactive
17,C#CC(C)N(C)C(=O)Nc1ccc(Cl)cc1 (stereo not given),inactive
18,O=C(NCCc1c[nH]c2ccccc12)c1cccnc1,inactive
19,C[C@@H](Oc1ccc(CNC(=O)c2cccnc2Oc2ccc3c(c2)OCO3)c(F)c1)C(=O)O,inactive
20,COc1ccc2c(c1OC)C(=O)O[C@@H]2[C@H]1c2c(cc3c(c2OC)OCO3)CCN1C,29.8 µM (active)

row,SMILES,Potency
1,O=S(=O)(O)CCN1CCN(CCO)CC1,inactive
2,CC(S)C(=O)NCC(=O)O (stereo not given),inactive
3,NNc1nnc(NN)c2ccccc12,inactive
4,O=P(O)(O)OP(=O)(O)O,inactive
5,O=C(O)c1cc(Br)c(O)c(Br)c1,inactive
6,CC(C)=O,inactive
7,CCOC(=O)c1ncn2c1CN(C)C(=O)c1cc(F)ccc1-2,inactive
8,O=C1c2ccccc2C(=O)N1CCl,inactive
9,CC(C)N(c1ccccc1)C(C)C,inactive
10,COCCOC(=O)C1=C(C)NC(C)=C(C(=O)OC(C)C)C1c1cccc([N+](=O)[O-])c1 (stereo not given),inactive
11,O=C(Nc1ccc(Cl)c(Cl)c1)C1CC1,inactive
12,Cc1ccccc1N=O,inactive
13,O=C1CCCC(=O)O1,inactive
14,Oc1cn2c(n1)Nc1ccc(Cl)c(Cl)c1C2,inactive
15,CCCCCCCCC1CCC(=O)O1 (stereo not given),inactive
16,COc1ccc2c(c1)C(=O)N(CCc1ccc(S(=O)(=O)NC(=O)NC3CCCCC3)cc1)C(=O)C2(C)C,inactive
17,CNC(=O)[C@H]1O[C@@H](n2cnc3c(NCc4cc(Cl)ccc4OCc4cc(C)no4)ncnc32)[C@H](O)[C@@H]1N,inactive
18,CCCCCCOc1ccccc1C(N)=O,inactive
19,CCCCOC(=O)c1ccccc1,inactive
20,COc1cc2c(cc1OC)[C@@H]1CC(=O)[C@@H](CC(C)C)CN1CC2,inactive
